Measured values as given in PubChem BioAssay AID1159580 (chemical genetic matrix, 2015).
The campaign covered roughly 5,500 compounds. About 2,000 (36%) were called active. Another 18% or so got no clear call; they are omitted. Cut-off read from the data, not from the text of the source: active = normalized growth mostly below about 0.91 (no sharp cut-off); inconclusive = no clear call, values can overlap the other calls; inactive = mostly above about 0.92. This is one part of the list.

Test: chemical genetic growth profiling, strain panel (AID 1159580);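 note: tested at 20 µM; growth read once vehicle control cultures reached saturation at 30 °C; 1 = growth at the plate median or of vehicle wells; lower values mean less growth of the strain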
Settings: growth OD

Measured: normalized growth

CCN(CCO)CCCC(C)Nc1ccnc2cc(Cl)ccc12 (configuration not stated)
inactive: S. cerevisiae deletion strains, locus YJR075W, strain HOC1, active compounds read low 1.01 | S. cerevisiae deletion strains, locus YKL009W, strain mrt4, active compounds read low 1.03 | S. cerevisiae deletion strains, locus YKL068W, active compounds read low 0.998 | S. cerevisiae deletion strains, locus YKL085W, strain MDH1 (second series), active compounds read low 1 | S. cerevisiae deletion strains, locus YKL085W, strain MDH1, active compounds read low 1 | S. cerevisiae deletion strains, locus YKL160W, strain elf1, active compounds read low 0.995 | S. cerevisiae deletion strains, locus YKL190W, strain CNB1, active compounds read low 1.02 | S. cerevisiae deletion strains, locus YKR001C, strain vps1, active compounds read low 1.03 | S. cerevisiae deletion strains, locus YKR026C, strain gcn3, active compounds read low 1 | S. cerevisiae deletion strains, locus YKR091W, strain srl3, active compounds read low 1 | S. cerevisiae deletion strains, locus YLL001W, strain dnm1, active compounds read low 0.988 | S. cerevisiae deletion strains, locus YLL026W, active compounds read low 1.01 | S. cerevisiae deletion strains, locus YLL041C, strain sdh2, active compounds read low 1.01 | S. cerevisiae deletion strains, locus YLR027C, strain aat2, active compounds read low 1 | S. cerevisiae deletion strains, locus YLR039C, strain RIC1, active compounds read low 1.04 | S. cerevisiae deletion strains, locus YLR058C, strain SHM2, active compounds read low 1.01 | S. cerevisiae deletion strains, locus YLR102C, strain apc9, active compounds read low 1.01 | S. cerevisiae deletion strains, locus YLR113W, strain HOG1, active compounds read low 1.03 | S. cerevisiae deletion strains, locus YLR221C, strain rsa3, active compounds read low 0.996 | S. cerevisiae deletion strains, locus YLR258W, strain gsy2, active compounds read low 0.999 | S. cerevisiae deletion strains, locus YLR262C, strain YPT6 (second series), active compounds read low 0.989 | S. cerevisiae deletion strains, locus YLR262C, strain YPT6, active compounds read low 1.06 | S. cerevisiae deletion strains, locus YLR268W, strain sec22, active compounds read low 1.02 | S. cerevisiae deletion strains, locus YLR320W, strain mms22, active compounds read low 0.997 | S. cerevisiae deletion strains, locus YLR330W, strain CHS5, active compounds read low 1.01 | S. cerevisiae deletion strains, locus YLR342W, strain FKS1 (second series), active compounds read low 1.02 | S. cerevisiae deletion strains, locus YLR342W, strain FKS1, active compounds read low 0.997 | S. cerevisiae deletion strains, locus YLR357W, strain rsc2, active compounds read low 1.02 | S. cerevisiae deletion strains, locus YLR370C, strain arc18, active compounds read low 1 | S. cerevisiae deletion strains, locus YLR371W, strain rom2, active compounds read low 1 | S. cerevisiae deletion strains, locus YLR384C, strain iki3, active compounds read low 1 | S. cerevisiae deletion strains, locus YLR418C, strain cdc73, active compounds read low 1.04 | S. cerevisiae deletion strains, locus YML016C, strain PPZ1, active compounds read low 1 | S. cerevisiae deletion strains, locus YML032C, strain rad52, active compounds read low 1.05 | S. cerevisiae deletion strains, locus YML120C, strain ndi1, active compounds read low 0.999 | S. cerevisiae deletion strains, locus YML124C, strain tub3, active compounds read low 1.01 | S. cerevisiae deletion strains, locus YMR058W, strain fet3, active compounds read low 1 | S. cerevisiae deletion strains, locus YMR078C, strain ctf18, active compounds read low 1.03 | S. cerevisiae deletion strains, locus YMR125W, strain sto1, active compounds read low 1 | S. cerevisiae deletion strains, locus YMR129W, active compounds read low 1 | S. cerevisiae deletion strains, locus YMR205C, strain PFK2, active compounds read low 0.986 | S. cerevisiae deletion strains, locus YMR223W, strain ubp8, active compounds read low 1.02 | S. cerevisiae deletion strains, locus YMR231W, strain pep5, active compounds read low 0.987 | S. cerevisiae deletion strains, locus YMR263W, strain SAP30, active compounds read low 1.01 | S. cerevisiae deletion strains, locus YMR307W, strain GAS1, active compounds read low 1.11 | S. cerevisiae deletion strains, locus YNL067W, strain RPL9B, active compounds read low 1.01 | S. cerevisiae deletion strains, locus YNL071W, strain lat1, active compounds read low 1 | S. cerevisiae deletion strains, locus YNL128W, strain TEP1, active compounds read low 1.02 | S. cerevisiae deletion strains, locus YNL153C, strain GIM3, active compounds read low 1 | S. cerevisiae deletion strains, locus YNL183C, strain NPR1, active compounds read low 0.952 | S. cerevisiae deletion strains, locus YNL209W, strain ssb2, active compounds read low 1 | S. cerevisiae deletion strains, locus YNL233W, strain BNI4, active compounds read low 1.01 | S. cerevisiae deletion strains, locus YNL248C, strain rpa49, active compounds read low 1 | S. cerevisiae deletion strains, locus YNL250W, strain rad50, active compounds read low 1.03 | S. cerevisiae deletion strains, locus YNL271C, strain bni1, active compounds read low 1.01 | S. cerevisiae deletion strains, locus YNL298W, strain CLA4, active compounds read low 1.02 | S. cerevisiae deletion strains, locus YNL307C, strain MCK1, active compounds read low 1.01 | S. cerevisiae deletion strains, locus YNL322C, strain KRE1 (second series), active compounds read low 1 | S. cerevisiae deletion strains, locus YNL322C, strain KRE1, active compounds read low 1.01 | S. cerevisiae deletion strains, locus YNR049C, strain mso1, active compounds read low 0.999 | S. cerevisiae deletion strains, locus YNR052C, strain pop2, active compounds read low 1.02 | S. cerevisiae deletion strains, locus YOL006C, strain TOP1, active compounds read low 1.01 | S. cerevisiae deletion strains, locus YOL012C, strain htz1 0.994 | S. cerevisiae deletion strains, locus YOL147C, strain pex11, active compounds read low 1.02 | S. cerevisiae deletion strains, locus YOR001W, strain rrp6, active compounds read low 1 | S. cerevisiae deletion strains, locus YOR061W, strain CKA2, active compounds read low 1.01 | S. cerevisiae deletion strains, locus YOR069W, strain VPS5, active compounds read low 1.01 | S. cerevisiae deletion strains, locus YOR070C, strain gyp1, active compounds read low 0.995 | S. cerevisiae deletion strains, locus YOR080W, strain dia2, active compounds read low 0.997 | S. cerevisiae deletion strains, locus YOR083W, strain WHI5, active compounds read low 0.996 | S. cerevisiae deletion strains, locus YOR106W, strain vam3, active compounds read low 1.01 | S. cerevisiae deletion strains, locus YOR136W, strain idh2, active compounds read low 1.03 | S. cerevisiae deletion strains, locus YOR144C, strain elg1, active compounds read low 1.02 | S. cerevisiae deletion strains, locus YOR184W, strain ser1, active compounds read low 1.03 | S. cerevisiae deletion strains, locus YOR231W, strain MKK1, active compounds read low 1.02 | S. cerevisiae deletion strains, locus YOR265W, strain rbl2, active compounds read low 1.04 | S. cerevisiae deletion strains, locus YOR270C, strain vph1, active compounds read low 1.03 | S. cerevisiae deletion strains, locus YOR290C, strain snf2, active compounds read low 1.03 | S. cerevisiae deletion strains, locus YOR316C, strain cot1, active compounds read low 1.01 | S. cerevisiae deletion strains, locus YPL051W, strain arl3, active compounds read low 0.995 | S. cerevisiae deletion strains, locus YPL055C, strain LGE1, active compounds read low 1.04 | S. cerevisiae deletion strains, locus YPL078C, strain atp4, active compounds read low 1.01 | S. cerevisiae deletion strains, locus YPL106C, strain sse1, active compounds read low 0.991 | S. cerevisiae deletion strains, locus YPL240C, strain hsp82, active compounds read low 1 | S. cerevisiae deletion strains, locus YPL241C, strain CIN2, active compounds read low 1.01 | S. cerevisiae deletion strains, locus YPL256C, strain CLN2, active compounds read low 0.966 | S. cerevisiae deletion strains, locus YPR119W, strain clb2, active compounds read low 1.01 | S. cerevisiae deletion strains, locus YPR141C, strain kar3, active compounds read low 1.02 | S. cerevisiae deletion strains, locus YPR163C, strain tif3, active compounds read low 1.01 | S. cerevisiae deletion strains, locus YPR167C, strain met16, active compounds read low 1.01 | S. cerevisiae deletion strains, strain wtn01, active compounds read low 1.01 | S. cerevisiae strains, strain wild type, active compounds read low 1.02
